# Measurements taken from PubChem BioAssay AID686979 (National Center for Advancing Translational Sciences (NCATS), 2013).
# Out of some 420,000 compounds screened, about 50,000 (12%) were called active. A call without a number means that no potency is given here. Not shown: some 26% with an inconclusive outcome. This is one part of a sample in which actives are shown more often than they occur. Calls follow the shape of the dose curve; as a rule, active = well fitted inhibition curve with a large enough effect; inconclusive = small, poorly fitted or top-dose-only effect; inactive = flat fitted curve, though single readings scatter.
# Test: qHTS for Inhibitors of human tyrosyl-DNA phosphodiesterase 1 (TDP1): qHTS in cells in presence of CPT; also: nearly all actives have a fitted effect of over 55% in size
# Conditions: chicken DT40 Tdp1-/-;hTDP1 cells + 20 nM CPT, ATP luminescence, 48 h; series mostly up to 46.2 µM
# Method in brief: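 Chicken DT40 Tdp1-/- cells complemented with human TDP1, 400 cells/well, exposed to compounds plus 20 nM camptothecin for at least 48 h at 37 C; viability read as ATP content by CellTiter-Glo luminescence.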
# Potency is read from the fitted curve at half-maximal effect.
row,SMILES,Potency
1,CCCCNC(=O)c1c[nH]c2ccc(S(=O)(=O)Nc3ccc(OCC)cc3)cc2c1=O,inactive
2,CC(C)c1c(C(=O)N/N=C/c2ccc(-c3ccccc3)cc2)nnn1-c1nonc1N,inactive
3,CCOC(=O)C1=C(NC(=S)NC(=O)c2ccccc2)c2ccccc2CC1(C)C,inactive
4,CCCCC1S/C(=N/N=C/c2cccs2)NC1=O (stereo not drawn),inactive
5,Cc1cc(C#N)c(SCC(N)=O)nc1-c1ccc(F)cc1,inactive
6,CCOC(=O)c1c(NC(=O)CCl)sc(C(=O)N(CC)CC)c1C,13 µM (active)
7,Cc1ccc(NC(=O)[C@H](Cc2ccccc2)NC(=O)C2CCNCC2)cc1,inactive
8,Cc1ccccc1Cn1c(=O)[nH]c2ccccc21,inactive
9,CC1=C(c2ccc(F)cc2)S(=O)(=O)N=C1N1CCC(C(=O)NCCc2ccccc2C)CC1,inactive
10,O=C1[C@H]2[C@@H](c3ccc(C(F)(F)F)cc3)N[C@]3(CCCN(Cc4ccc(Br)cc4)C3=O)[C@H]2C(=O)N1Cc1ccccc1,inactive
11,CCOc1ccc(NC(=O)Cn2c(=O)n(CCCC(=O)NCc3ccc4c(c3)OCO4)c(=O)c3ccccc32)cc1,inactive
12,CCOC(=O)[C@]12CCCC=C1N(CCC1=CCCCC1)C(=O)[C@H](CC(=O)N1CCCCC1)C2,7.31 µM (active)
13,COc1cc(/C=N/O)cc(Br)c1OCc1cccc(Cl)c1,inactive
14,CCOc1ccc(NC(=O)CN(C)C(=O)Cn2c(=O)cnc3ccccc32)cc1OCC,inactive
15,Cc1cccc(CSc2ccc(-c3cccs3)nn2)c1,inactive
16,Cc1ccc(C(=O)NCC(=O)O)cc1S(=O)(=O)N1CCCCC1,inactive
17,Fc1ccc(/C=N/Nc2nc(-c3cccnc3)nc3ccccc23)cc1,20.6 µM (active)
18,COc1ccccc1-n1nnnc1SCC(=O)NC(=O)Cc1ccccc1,inactive
19,O=C(COC(=O)/C=C/c1cccc(Cl)c1)NCCc1ccccc1,inactive
20,Cc1cc(NCc2ccco2)n2c(nc3ccccc32)c1C#N,inactive
21,CC(=O)c1ccc(NC(c2ccc(F)cc2)c2nnc(-c3ccccc3)o2)cc1 (stereo not drawn),9.2 µM (active)
22,Cc1ccc(C)c(S(=O)(=O)c2nnn3c2nc(N2CCOCC2)c2sccc23)c1,23.1 µM (active)
23,CCN1CCN(C(=O)CSc2ccc(C)cc2)CC1,inactive
24,CN1CCN(c2ncc3c(n2)CC(c2ccccc2F)CC3=O)CC1 (stereo not drawn),inactive
25,COc1cccc(C(=O)Oc2cc(C)[nH]c(=O)c2[N+](=O)[O-])c1,inactive
26,COc1ccc(CNC(=O)CN2CCC(n3nnc4cc(F)ccc43)CC2)cc1,inactive
27,COc1ccc(CCNC(=O)CN2C(=O)COc3ccc(S(=O)(=O)N4CCCC4)cc32)cc1OC,inactive
28,COc1ccc(S(=O)(=O)N2CCc3ccccc32)cc1C(=O)Nc1cc(S(C)(=O)=O)ccc1Cl,9.2 µM (active)
